According to PubChem BioAssay (Tox21):
Unmarked numbers belong to inactive results. Records with an inconclusive call do not appear. A call without a number means that no potency is given here. Active and inactive are the calls of the source. Unless noted, calls come from the whole dose curve; as a rule, active = well fitted curve in the direction sought with a large enough effect in the repeat runs; inconclusive = weak or mixed curves; inactive = no such curve, though single readings can be large; an effect the other way counts as inactive or inconclusive.

Columns and labels:
[1] = qHTS assay to identify small molecule antagonists of the estrogen receptor alpha (ER-alpha) signaling pathway using the BG1 cell line in the presence of 0.1 nM 17-beta-estradiol - cell viability counter screen (AID 1259241); note: nearly all actives have a fitted effect of over 40% in size; note: potency is the fitted concentration of half-maximal effect
Outline: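 Viability in VM7Luc4E2 cells after 22 hr compound exposure under 0.1 nM 17beta-estradiol stimulation, by CellTiter-Fluor.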

[2] = qHTS assay to identify small molecule antagonists of the androgen receptor (AR) signaling pathway using the MDA cell line in the presence of 0.5 nM R1881 - cell viability counter screen (AID 1259242); note: nearly all actives have a fitted effect of over 45% in size; note: potency is the fitted concentration of half-maximal effect
Outline: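 Live-cell protease activity was measured by CellTiter-Fluor fluorescence after 30 min. Before that, MDA-kb2 MMTV-luciferase cells had 16 hr at 37C without CO2, exposed to test compounds and 0.5 nM R1881 final.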

[3] = target: Androgen receptor (Homo sapiens) (UniProt P10275); experiment: qHTS assay to identify small molecule antagonists of the androgen receptor (AR) signaling pathway using the MDA cell line in the presence of 0.5 nM R1881 (AID 1259243); note: nearly all actives have a fitted effect of over 50% in size; note: potency is the fitted concentration of half-maximal effect
Chain of Androgen receptor (Homo sapiens) (P10275 whole entry, looked up): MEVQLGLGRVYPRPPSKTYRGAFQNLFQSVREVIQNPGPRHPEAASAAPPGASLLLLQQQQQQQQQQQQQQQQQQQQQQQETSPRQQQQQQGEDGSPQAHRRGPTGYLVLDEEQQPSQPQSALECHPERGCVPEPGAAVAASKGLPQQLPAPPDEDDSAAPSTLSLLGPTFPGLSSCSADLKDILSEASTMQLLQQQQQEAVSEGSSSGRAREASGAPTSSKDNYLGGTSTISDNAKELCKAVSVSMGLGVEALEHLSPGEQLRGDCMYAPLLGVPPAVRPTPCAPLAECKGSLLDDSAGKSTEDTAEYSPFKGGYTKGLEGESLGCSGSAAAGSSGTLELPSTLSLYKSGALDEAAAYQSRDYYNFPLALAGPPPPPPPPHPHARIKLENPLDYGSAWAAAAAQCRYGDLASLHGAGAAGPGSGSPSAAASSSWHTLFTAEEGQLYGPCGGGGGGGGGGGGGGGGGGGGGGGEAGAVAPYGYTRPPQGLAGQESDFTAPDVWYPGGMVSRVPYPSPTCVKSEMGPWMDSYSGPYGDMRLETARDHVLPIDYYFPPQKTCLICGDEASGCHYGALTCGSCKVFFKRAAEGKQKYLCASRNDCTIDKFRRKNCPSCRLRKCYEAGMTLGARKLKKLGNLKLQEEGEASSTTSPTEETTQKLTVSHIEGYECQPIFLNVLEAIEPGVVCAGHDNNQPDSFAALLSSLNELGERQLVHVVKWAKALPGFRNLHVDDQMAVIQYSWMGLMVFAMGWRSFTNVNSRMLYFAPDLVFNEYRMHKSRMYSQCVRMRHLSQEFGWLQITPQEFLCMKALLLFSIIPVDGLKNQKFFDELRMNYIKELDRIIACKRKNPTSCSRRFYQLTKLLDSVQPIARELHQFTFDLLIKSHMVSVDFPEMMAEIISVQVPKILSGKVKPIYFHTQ
Outline: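 Luminescent reporter readout (ONE-Glo, 30 min, room temperature) after 16 hr co-treatment of MDA-kb2 cells with test compounds and 0.5 nM R1881 final, at 37C without CO2. The MMTV-driven luciferase responds to both AR and GR.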

[4] = target: Estrogen receptor (Homo sapiens) (UniProt P03372); experiment: qHTS assay to identify small molecule antagonists of the estrogen receptor alpha (ER-alpha) signaling pathway using the BG1 cell line in the presence of 0.1 nM 17-beta-estradiol (AID 1259244); note: nearly all actives have a fitted effect of over 50% in size
Chain of Estrogen receptor (Homo sapiens) (P03372 whole entry, looked up): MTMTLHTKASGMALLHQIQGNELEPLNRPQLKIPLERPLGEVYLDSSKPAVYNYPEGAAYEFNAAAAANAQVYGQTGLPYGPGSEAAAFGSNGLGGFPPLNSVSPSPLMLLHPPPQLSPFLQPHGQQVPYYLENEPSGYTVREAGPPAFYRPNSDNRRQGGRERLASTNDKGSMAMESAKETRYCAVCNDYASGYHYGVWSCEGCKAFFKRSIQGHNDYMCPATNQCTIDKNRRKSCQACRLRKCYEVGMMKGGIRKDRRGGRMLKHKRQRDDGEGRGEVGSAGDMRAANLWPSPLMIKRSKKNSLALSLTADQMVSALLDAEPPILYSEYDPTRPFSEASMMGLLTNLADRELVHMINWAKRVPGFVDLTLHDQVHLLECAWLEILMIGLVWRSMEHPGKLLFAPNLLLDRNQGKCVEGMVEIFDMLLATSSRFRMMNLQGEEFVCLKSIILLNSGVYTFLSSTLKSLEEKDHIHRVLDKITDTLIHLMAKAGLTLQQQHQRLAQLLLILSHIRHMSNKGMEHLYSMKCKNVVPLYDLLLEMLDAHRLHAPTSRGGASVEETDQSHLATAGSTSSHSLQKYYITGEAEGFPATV
Outline: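 Luciferase luminescence (ONE-Glo, 30 min at room temperature) was read after 22 hr at 37C exposure to compounds plus 17beta-estradiol at 0.1 nM final. Cells were VM7Luc4E2 with endogenous ER-alpha and an ERE-driven luciferase, pre-cultured 5 days in hormone-depleted medium.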

[5] = qHTS assay to identify small molecule phospholipidosis (PLD) inducers (AID 1259344; active = well fitted curve in the direction sought with a large enough effect; an effect the other way counts as inactive or inconclusive)
Outline: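 Image-based: LipidTOX Red pit count/intensity per well and per cell; HepG2, 24 h compound at 37 C, PFA fixation, Hoechst counterstain.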

[6] = qHTS assay to identify small molecule HDAC inhibitors (AID 1259364); note: nearly all actives have a fitted effect of over 45% in size; note: potency is the fitted concentration of half-maximal effect
Outline: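 Luminescence read after 30 min room-temperature HDAC-Glo incubation measures cellular class I/II HDAC activity. Compounds were applied for 2 hr at 37 C to HCT-116 wild-type cells seeded the day before.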

[7] = qHTS assay to identify small molecule HDAC inhibitors - cell viability counter screen (AID 1259365); note: series mostly up to about 92 µM; nearly all actives have a fitted effect of over 50% in size
Outline: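 Cytotoxicity was gauged in wild-type HCT-116 cells after a brief 2hr treatment with DMSO-dissolved compounds at 37C and 5% CO2, using CellTiter-Glo luminescence developed for 30min at room temperature.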

[8] = qHTS assay to identify small molecule agonists of the sonic hedgehog signaling (Shh) pathway - cell viability counter screen (AID 1259366); note: nearly all actives have a fitted effect of over 50% in size; note: potency is the fitted concentration of half-maximal effect
Outline: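 Stable Gli1-Luc NIH/3T3 clone, 2,000 cells/well. Compound exposure 24hr at 37C. Read-out: CellTiter-Fluor fluorescence.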

[9] = qHTS assay to identify small molecule antagonists of the sonic hedgehog signaling (Shh) pathway - cell viability counter screen (AID 1259367); note: nearly all actives have a fitted effect of over 55% in size; note: potency is the fitted concentration of half-maximal effect
Outline: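 Tox21 library chemicals were tested on a Gli1-Luc NIH/3T3 clone (2,000 cells/well) stimulated by conditioned medium; viability was quantified as fluorescence from CellTiter-Fluor reagent added at 23 hr.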

[10] = qHTS assay to identify small molecule antagonists of the sonic hedgehog signaling (Shh) pathway (AID 1259369; calls by dose curve; note: nearly all actives have a fitted effect of over 45% in size; note: potency is the fitted concentration of half-maximal effect)
Outline: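 Antagonist mode: compound added to 3T3 Gli1-Luc cells followed by conditioned-medium stimulation, 24 h at 37 C, 5% CO2. Inhibition taken as loss of Gli1-driven luciferase luminescence.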

[11] = qHTS assay to identify small molecule agonists of the androgen receptor (AR) signaling pathway in the presence of an antagonist - cell viability counter screen (AID 1259379); note: nearly all actives have a fitted effect of over 25% in size; note: potency is the fitted concentration of half-maximal effect
Outline: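 Cytotoxicity counter-screen run in the same wells as the nilutamide-challenged (3.0 µM final) AR agonist assay in MDA-kb2 cells. Compounds tested at 15 concentrations for 16 h, 37 °C without CO2; CellTiter-Fluor fluorescence read.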

[12] = qHTS assay to identify small molecule agonists of the estrogen receptor beta (ER-beta) signaling pathway - cell viability counter screen (AID 1259380); note: nearly all actives have a fitted effect of over 30% in size; note: potency is the fitted concentration of half-maximal effect
Outline: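 Cell viability counter screen: CellTiter-Glo luminescence (30 min, room temperature) measured in the same wells as the beta-lactamase readout, after 16 hr compound exposure at 37C of ER-beta-bla HEK293T cells in 2% charcoal-stripped FBS medium.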

[13] = qHTS assay to identify small molecule antagonists of the estrogen receptor beta (ER-beta) signaling pathway - cell viability counter screen (AID 1259382); note: nearly all actives have a fitted effect of over 55% in size; note: potency is the fitted concentration of half-maximal effect
Outline: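 Cytotoxicity was measured in the same wells by CellTiter-Glo luminescence after 30 min at room temperature. Cells were ER-beta-bla HEK293T in charcoal-stripped serum, given compound together with 1 nM E2 and incubated 16 h at 37C.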

[14] = qHTS assay to identify small molecule agonists of the sonic hedgehog signaling (Shh) pathway (AID 1259368; calls by dose curve;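 note: NIH/3T3-derived 3T3Gli1-Luc cells carrying a stable Gli1-driven firefly luciferase reporter; series mostly up to about 92 µM; nearly all actives have a fitted effect of over 15% in size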)
Outline: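 Luminescence was read after 30 min at room temperature with luciferase reagent. Before that, 3T3Gli1-Luc cells (NIH/3T3 clone, stable Gli1-Luc reporter; 2,000/well) were exposed to compounds for 24 hr at 37C, 5% CO2, compounds being added 4 hr post-plating.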

[15] = target: Androgen receptor (Homo sapiens) (UniProt P10275); experiment: qHTS assay to identify small molecule agonists of the androgen receptor (AR) signaling pathway in the presence of an antagonist (AID 1259381; calls by dose curve; note: nearly all actives have a fitted effect of over 15% in size)
Outline: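 Agonist-mode confirmation run against 3.0 uM final nilutamide: compounds titrated at 15 concentrations onto MDA-kb2 MMTV-luciferase reporter cells. Luminescence measured with ONE-Glo following 16 hr incubation, 37C, 0% CO2.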

[16] = target: Estrogen receptor (Homo sapiens) (UniProt P03372); experiment: qHTS assay to identify small molecule agonists of the estrogen receptor alpha (ER-alpha) signaling pathway in the presence of an antagonist (AID 1259383; calls by dose curve; note: top concentration of the series differs between compounds; nearly all actives have a fitted effect of over 15% in size)
Outline: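 Agonist-mode confirmation run in the presence of 10.0nM (final) ICI-182,780 antagonist. The reporter was ERE-driven luciferase in VM7Luc4E2 cells, grown in charcoal-stripped serum. Cells were exposed to 15-concentration compound series for 22hr, then ONE-Glo luminescence was read.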

[17] = qHTS assay to identify small molecule agonists or antagonists of the thyroid stimulating hormone receptor (TSHR) signaling pathway - wild type cell line counter screen (AID 1259384; calls by dose curve)
Outline: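 Wild-type Hek293 cells, 800/well, 18 h at 37C, then compound with Ro20-1724 for 30 min RT. cAMP by HTRF (cAMP-d2/anti-cAMP cryptate), 1 h RT, fluorescence read. 15 concentrations, triplicates.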

[18] = target: Thyrotropin receptor (Homo sapiens) (UniProt P16473); experiment: qHTS assay to identify small molecule antagonists of the thyroid stimulating hormone receptor (TSHR) signaling pathway (AID 1259385; calls by dose curve; note: nearly all actives have a fitted effect of over 20% in size)
Chain of Thyrotropin receptor (Homo sapiens) (P16473 whole entry, looked up): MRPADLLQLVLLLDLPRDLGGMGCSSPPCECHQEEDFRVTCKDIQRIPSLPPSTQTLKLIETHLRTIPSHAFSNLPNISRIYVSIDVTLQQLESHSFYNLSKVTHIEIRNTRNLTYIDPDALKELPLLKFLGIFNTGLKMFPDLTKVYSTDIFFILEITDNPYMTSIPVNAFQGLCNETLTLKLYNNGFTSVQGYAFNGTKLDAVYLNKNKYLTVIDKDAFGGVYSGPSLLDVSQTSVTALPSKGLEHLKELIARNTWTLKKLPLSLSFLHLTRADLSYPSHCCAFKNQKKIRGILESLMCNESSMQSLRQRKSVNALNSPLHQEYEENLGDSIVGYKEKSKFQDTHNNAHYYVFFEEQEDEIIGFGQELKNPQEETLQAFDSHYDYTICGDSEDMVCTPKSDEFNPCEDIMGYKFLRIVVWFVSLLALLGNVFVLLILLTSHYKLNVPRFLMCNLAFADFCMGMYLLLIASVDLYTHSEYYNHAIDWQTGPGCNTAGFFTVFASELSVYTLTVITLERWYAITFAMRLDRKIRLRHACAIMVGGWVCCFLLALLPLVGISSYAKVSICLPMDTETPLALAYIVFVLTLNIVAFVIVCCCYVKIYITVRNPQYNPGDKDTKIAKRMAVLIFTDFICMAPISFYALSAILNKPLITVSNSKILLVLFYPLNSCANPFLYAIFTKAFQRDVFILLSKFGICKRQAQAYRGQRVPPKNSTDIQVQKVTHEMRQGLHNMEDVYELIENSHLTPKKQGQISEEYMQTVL
Outline: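 TSHR-HEK293 cells (800/well) plated 18 h, then compounds with Ro20-1724 and TSH at 1.5 ng/mL final, 30 min at room temperature. cAMP quantified by HTRF (cAMP-d2/anti-cAMP-cryptate, 1 h); 15 concentrations in triplicate.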

[19] = target: Estrogen receptor beta (Homo sapiens) (UniProt Q92731); experiment: qHTS assay to identify small molecule agonists of the estrogen receptor beta (ER-beta) signaling pathway (AID 1259377; active = well fitted activation curve with a large enough effect in the signal ratio in the repeat runs, not every such curve was filed as active; the % refers to the signal ratio)
Chain of Estrogen receptor beta (Homo sapiens) (Q92731 whole entry, looked up): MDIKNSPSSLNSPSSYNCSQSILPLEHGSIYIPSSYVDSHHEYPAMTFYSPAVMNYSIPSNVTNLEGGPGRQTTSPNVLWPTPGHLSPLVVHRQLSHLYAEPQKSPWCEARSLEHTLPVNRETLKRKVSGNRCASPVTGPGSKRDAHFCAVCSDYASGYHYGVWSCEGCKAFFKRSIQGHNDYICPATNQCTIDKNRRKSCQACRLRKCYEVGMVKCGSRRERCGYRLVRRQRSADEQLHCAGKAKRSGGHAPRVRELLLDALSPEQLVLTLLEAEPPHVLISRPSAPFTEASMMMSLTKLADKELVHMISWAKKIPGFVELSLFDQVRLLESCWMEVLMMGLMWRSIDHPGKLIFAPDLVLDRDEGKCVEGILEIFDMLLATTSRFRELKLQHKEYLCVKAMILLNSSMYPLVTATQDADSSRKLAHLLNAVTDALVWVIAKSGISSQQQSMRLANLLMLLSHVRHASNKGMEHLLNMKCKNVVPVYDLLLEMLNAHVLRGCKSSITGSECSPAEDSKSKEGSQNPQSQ
Outline: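 Measured by fluorescence intensity from a B/G FRET beta-lactamase substrate (2 h, room temperature) in ER-beta-UAS-bla HEK293T cells treated with DMSO-dissolved compounds for 16 hr at 37C and 5% CO2.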

[20] = target: Estrogen receptor beta (Homo sapiens) (UniProt Q92731); experiment: qHTS assay to identify small molecule antagonists of the estrogen receptor beta (ER-beta) signaling pathway (AID 1259378; active = well fitted inhibition curve with a large enough effect in the signal ratio in the repeat runs, not every such curve was filed as active; the % refers to the signal ratio)
Outline: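 ER-beta-UAS-bla HEK293T cells in 2% charcoal-stripped FBS medium treated with compound plus 1nM final 17-beta-estradiol for 16 hr at 37C. Beta-lactamase reporter read by FRET substrate fluorescence after 2 hours at room temperature.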

Q: With `CC(C(=O)O)c1ccc(C(=O)c2ccccc2)s1` (configuration not stated) as the molecule, how does the Potency [1] read?
A: inactive

Q: What about the Potency [2] of the same molecule?
A: inactive

Q: And the Potency [3]?
A: inactive

Q: And the Potency [4]?
A: inactive

Q: And the Potency [5]?
A: inactive

Q: And the Potency [6]?
A: 6.68 µM (active)

Q: And the outcome [7]?
A: inactive

Q: What about the Potency [8] of the same molecule?
A: inactive

Q: What about the Potency [9] of the same molecule?
A: inactive

Q: What about the Potency [10] of the same molecule?
A: inactive

Q: And the Potency [11]?
A: inactive

Q: And the Potency [12]?
A: inactive

Q: And the Potency [13]?
A: inactive

Q: For `NCCCN(CCO)CCO`, which Potency [1] is on record?
A: inactive

Q: And the Potency [2]?
A: inactive

Q: And the Potency [3]?
A: inactive

Q: What about the Potency [4] of the same molecule?
A: inactive

Q: And the Potency [6]?
A: inactive

Q: And the outcome [7]?
A: inactive

Q: What about the Potency [8] of the same molecule?
A: inactive

Q: What about the Potency [9] of the same molecule?
A: inactive

Q: What about the outcome [14] of the same molecule?
A: inactive

Q: What about the Potency [10] of the same molecule?
A: inactive

Q: What about the Potency [11] of the same molecule?
A: inactive

Q: And the Potency [12]?
A: inactive

Q: What about the Potency [15] of the same molecule?
A: inactive

Q: And the Potency [13]?
A: inactive

Q: And the Potency [16]?
A: inactive

Q: And the Potency [17]?
A: inactive

Q: And the Potency [18]?
A: inactive

Q: Which Potency [1] does the source give for `CCN1CCC[C@H]1CNC(=O)c1c(OC)ccc(Br)c1OC` here?
A: inactive

Q: What about the Potency [2] of the same molecule?
A: inactive

Q: And the Potency [4]?
A: inactive

Q: What about the Potency [5] of the same molecule?
A: inactive

Q: And the Potency [6]?
A: inactive

Q: And the outcome [7]?
A: inactive

Q: And the Potency [8]?
A: inactive

Q: And the Potency [9]?
A: inactive

Q: What about the outcome [14] of the same molecule?
A: inactive

Q: What about the Potency [10] of the same molecule?
A: inactive

Q: What about the Potency [19] of the same molecule?
A: inactive

Q: And the Potency [20]?
A: inactive

Q: What about the Potency [12] of the same molecule?
A: inactive

Q: What about the Potency [13] of the same molecule?
A: inactive

Q: And the Potency [16]?
A: inactive

Q: And the Potency [17]?
A: inactive

Q: What about the Potency [18] of the same molecule?
A: inactive

Q: Which Potency [1] does the source give for `O=C(NS(=O)(=O)/C=C/c1cccs1)c1ccc(F)cc1Br` here?
A: inactive

Q: What about the Potency [2] of the same molecule?
A: inactive

Q: And the Potency [3]?
A: inactive

Q: What about the Potency [4] of the same molecule?
A: inactive

Q: And the Potency [6]?
A: inactive

Q: And the outcome [7]?
A: inactive

Q: What about the Potency [8] of the same molecule?
A: inactive

Q: And the Potency [9]?
A: inactive

Q: And the outcome [14]?
A: inactive

Q: What about the Potency [10] of the same molecule?
A: inactive

Q: And the Potency [11]?
A: inactive

Q: What about the Potency [12] of the same molecule?
A: inactive

Q: What about the Potency [15] of the same molecule?
A: inactive

Q: What about the Potency [13] of the same molecule?
A: inactive

Q: What about the Potency [16] of the same molecule?
A: inactive

Q: For `O=C(O)c1cccc(N(Cc2cccnc2)c2ccc(OC(F)F)c(OC(F)F)c2)c1`, which Potency [1] is on record?
A: inactive

Q: And the Potency [2]?
A: inactive

Q: And the Potency [3]?
A: 24.3 µM (active)

Q: What about the outcome [7] of the same molecule?
A: inactive

Q: What about the Potency [8] of the same molecule?
A: inactive

Q: And the Potency [9]?
A: inactive

Q: And the outcome [14]?
A: inactive

Q: And the Potency [10]?
A: 969 nM (active)

Q: And the Potency [11]?
A: inactive

Q: And the Potency [12]?
A: 48.6 µM (active)

Q: What about the Potency [15] of the same molecule?
A: inactive

Q: What about the Potency [17] of the same molecule?
A: inactive

Q: And the Potency [18]?
A: inactive

Q: What does the source list for `CC(=O)N(CC(=O)N(C)C)c1ccccc1`?
A: Potency [1]: inactive; Potency [2]: inactive; Potency [3]: inactive; Potency [4]: inactive; Potency [6]: inactive; outcome [7]: inactive; Potency [8]: inactive; Potency [9]: inactive; outcome [14]: inactive; Potency [19]: inactive; Potency [20]: inactive; Potency [12]: inactive; Potency [13]: inactive; Potency [16]: inactive; Potency [17]: inactive; Potency [18]: inactive

Q: Which Potency [1] does the source give for `O=C(O)c1cn(C2CC2)c2cc(Cl)c(F)cc2c1=O` here?
A: inactive

Q: And the Potency [2]?
A: inactive

Q: And the Potency [3]?
A: inactive

Q: What about the Potency [4] of the same molecule?
A: inactive

Q: What about the Potency [6] of the same molecule?
A: inactive

Q: And the outcome [7]?
A: inactive

Q: And the Potency [8]?
A: inactive

Q: And the Potency [9]?
A: inactive

Q: And the outcome [14]?
A: inactive

Q: What about the Potency [10] of the same molecule?
A: inactive

Q: And the Potency [11]?
A: inactive

Q: And the Potency [12]?
A: inactive

Q: What about the Potency [15] of the same molecule?
A: inactive

Q: What about the Potency [13] of the same molecule?
A: inactive

Q: And the Potency [16]?
A: inactive

Q: What about the Potency [18] of the same molecule?
A: inactive

Q: Which Potency [1] does the source give for `NC(N)=NN=C(/C=C/c1ccc([N+](=O)[O-])o1)/C=C/c1ccc([N+](=O)[O-])o1` here?
A: 11.9 µM (active)

Q: What about the Potency [2] of the same molecule?
A: 6.68 µM (active)

Q: And the Potency [3]?
A: 1.88 µM (active)

Q: And the Potency [4]?
A: inactive

Q: What about the Potency [5] of the same molecule?
A: inactive

Q: And the Potency [6]?
A: inactive

Q: What about the Potency [8] of the same molecule?
A: 2.37 µM (active)

Q: And the Potency [9]?
A: 2.37 µM (active)

Q: What about the Potency [10] of the same molecule?
A: 2980 nM (active)

Q: What about the Potency [11] of the same molecule?
A: 8.41 µM (active)

Q: And the Potency [12]?
A: 10.6 µM (active)

Q: What about the Potency [15] of the same molecule?
A: inactive

Q: And the Potency [13]?
A: 23.7 µM (active)

Q: What about the Potency [16] of the same molecule?
A: inactive

Q: And the Potency [17]?
A: inactive
